This is part of a sample that, as a whole, favours compounds with a hit. Of some 79,000 tested, about 15% had one in any assay. The source made the active and inactive calls. Rule as the data show it: active = growth inhibition above about 70%; inactive = the rest.
What was measured:
[1] = NCI Yeast Anticancer Drug Screen. Data for the rad52 strain (AID 147);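 also: 0% = growth of vehicle-treated control cultures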; details: S. cerevisiae rad52 mutant growth inhibition, hits give high values
Procedure, shortened: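 Yeast strain carrying a DNA damage repair alteration was exposed to test compounds. Growth inhibition was measured relative to vehicle-treated controls.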

[2] = NCI Yeast Anticancer Drug Screen. Data for the wt1 strain (AID 149);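 also: 0% = growth of vehicle-treated wt1 cultures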; details: S. cerevisiae wt1 strain (SPY 50644) growth inhibition, hits give high values
Procedure, shortened: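 wt1 yeast, compound-treated; % growth inhibition vs vehicle control.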

[3] = NCI Yeast Anticancer Drug Screen. Data for the rad50EPP+ strain (AID 151);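 also: 0% = growth of vehicle-treated control cultures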; details: S. cerevisiae rad50 mutant strain, hits give high values
Procedure, shortened: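 Yeast strain carrying rad50 alteration (rad50EPP+) exposed to compounds; growth inhibition measured relative to vehicle-treated controls.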

[4] = NCI Yeast Anticancer Drug Screen. Data for the mgt1 strain (AID 153); details: S. cerevisiae mgt1 mutant growth inhibition, hits give high values
Procedure, shortened: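 Yeast mgt1 strain (DNA repair/cell-cycle alteration panel) exposed to compounds; growth inhibition measured relative to vehicle-treated controls.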

[5] = NCI Yeast Anticancer Drug Screen. Data for the rad50 strain (AID 155);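 also: 0% = growth of vehicle-only cultures of the same strain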; details: S. cerevisiae rad50 strain growth inhibition, hits give high values
Procedure, shortened: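 Genetically altered yeast (DNA repair pathway); compound treatment; growth inhibition vs vehicle ctrl.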

[6] = NCI Yeast Anticancer Drug Screen. Data for the mec2-1 strain (AID 157); details: S. cerevisiae mec2-1 strain, hits give high values
Procedure, shortened: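 mec2-1 yeast strain, carrying an alteration in DNA damage repair or cell cycle control, was exposed to compounds; growth inhibition was measured relative to vehicle-treated controls.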

[7] = NCI Yeast Anticancer Drug Screen. Data for the rad14 strain (AID 159);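 also: 0% = growth of vehicle-treated control cultures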; details: S. cerevisiae rad14 strain growth inhibition, hits give high values
Procedure, shortened: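 Test compounds were applied to a repair-deficient yeast strain. Its growth was then compared with that of cultures given vehicle alone, and inhibition was expressed relative to those controls.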

[8] = NCI Yeast Anticancer Drug Screen. Data for the sgs1 mgt1 strain (AID 161);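 also: 0% = growth of cultures given vehicle only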; details: S. cerevisiae sgs1 mgt1 strain, hits give high values
Procedure, shortened: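 Yeast cells carrying a defined DNA-repair defect were exposed to test compounds. Growth inhibition was measured relative to vehicle-treated controls.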

[9] = NCI Yeast Anticancer Drug Screen. Data for the CLN2oe strain (AID 163);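 also: 0% = growth of vehicle-only control cultures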; details: S. cerevisiae CLN2oe strain, hits give high values
Procedure, shortened: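 Yeast cells carrying a defined cell-cycle control alteration were exposed to test compounds. Growth inhibition was scored against vehicle-treated control cultures.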

[10] = NCI Yeast Anticancer Drug Screen. Data for the cln2 rad14 strain (AID 165);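 also: 0% = growth equal to vehicle treated cultures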; details: S. cerevisiae cln2 rad14 strain, hits give high values
Procedure, shortened: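 Yeast carrying cln2 and rad14 alterations (cell cycle control and DNA damage repair) were exposed to compounds. Growth inhibition was measured against vehicle-treated controls.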

[11] = NCI Yeast Anticancer Drug Screen. Data for the bub3 strain (AID 167); details: S. cerevisiae bub3 mutant strain, hits give high values
Procedure, shortened: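 Yeast carrying a defined mutation is treated with each compound, and growth is compared with that of vehicle-exposed cells to give inhibition.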

[12] = NCI Yeast Anticancer Drug Screen. Data for the wt2 strain (AID 169);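 also: 0% = growth of vehicle-treated yeast cultures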; details: S. cerevisiae wt2 strain growth inhibition, hits give high values
Procedure, shortened: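 Yeast cells were exposed to test compounds, and growth inhibition was measured relative to vehicle-treated controls.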

[13] = NCI Yeast Anticancer Drug Screen. Data for the mlh1 strain (AID 171);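 also: 0% = growth of vehicle-treated control cultures of the same strain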; details: S. cerevisiae mlh1 strain growth inhibition, hits give high values
Procedure, shortened: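 Yeast carrying a defined genetic alteration in DNA damage repair or cell cycle control were exposed to test compounds. Growth inhibition was measured relative to vehicle-treated controls.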

[14] = NCI Yeast Anticancer Drug Screen. Data for the mlh1 rad18 strain (AID 175); details: S. cerevisiae mlh1 rad18 strain growth inhibition, hits give high values
Procedure, shortened: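 Growth inhibition of the yeast strain was measured after compound exposure and expressed relative to vehicle-treated controls. The strain carries defined defects in DNA damage repair.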

[15] = NCI Yeast Anticancer Drug Screen. Data for the rad18 strain (AID 177); details: S. cerevisiae rad18 mutant growth inhibition, hits give high values
Procedure, shortened: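 Yeast carrying a defined DNA damage repair alteration were exposed to compounds. Growth inhibition was expressed relative to vehicle-treated controls.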

[16] = at 5.0 µM (retest, dose inferred, filed as 0.5)
[17] = at 50.0 µM (retest, dose inferred, filed as 5.0)

Measured: growth inhibition

NCCOc1ccc(/C(=C(/Cl)c2ccccc2)c2ccccc2)cc1
active: [1]; at 33.0 µM 98% | [1]; at 100.0 µM 96% | [2]; at 33.0 µM 98% | [2]; at 100.0 µM 97% | [3]; at 33.0 µM 97% | [3]; at 100.0 µM 96% | [4]; at 33.0 µM 98% | [4]; at 100.0 µM 96% | [5]; at 33.0 µM 99% | [5]; [17] 98% | [5]; at 50.0 µM 85.5% | [5]; at 100.0 µM 96% | [6]; at 33.0 µM 98% | [6]; [17] 99% | [6]; at 50.0 µM 93.8% | [6]; at 100.0 µM 97% | [7]; at 11.0 µM 72% | [7]; at 33.0 µM 98% | [7]; at 100.0 µM 96% | [8]; [17] 98% | [8]; at 50.0 µM 92.7% | [9]; at 33.0 µM 98% | [9]; at 100.0 µM 96% | [10]; [17] 98% | [10]; at 50.0 µM 92.2% | [11]; at 33.0 µM 99% | [11]; [17] 98% | [11]; at 50.0 µM 91.8% | [11]; at 100.0 µM 96% | [12]; at 33.0 µM 98% | [12]; at 100.0 µM 97% | [13]; at 33.0 µM 99% | [13]; at 100.0 µM 97% | [14]; [17] 98% | [14]; at 50.0 µM 88.7% | [15]; at 33.0 µM 99% | [15]; at 100.0 µM 97%
inactive: [1]; at 1.2 µM -10% | [1]; at 3.7 µM -15% | [1]; at 11.0 µM 23% | [2]; at 1.2 µM 1% | [2]; at 3.7 µM -4% | [2]; at 11.0 µM 5% | [3]; at 1.2 µM 0% | [3]; at 3.7 µM 9% | [3]; at 11.0 µM 15% | [4]; at 1.2 µM -6% | [4]; at 3.7 µM -7% | [4]; at 11.0 µM 13% | [5]; at 1.2 µM -3% | [5]; at 3.7 µM 3% | [5]; [16] 17% | [5]; at 11.0 µM 39% | [6]; at 1.2 µM -5% | [6]; at 3.7 µM -17% | [6]; [16] 7% | [6]; at 11.0 µM 11% | [7]; at 1.2 µM -16% | [7]; at 3.7 µM -18% | [8]; [16] 7% | [9]; at 1.2 µM 18% | [9]; at 3.7 µM 12% | [9]; at 11.0 µM 36% | [10]; [16] 37% | [11]; at 1.2 µM 0% | [11]; at 3.7 µM -35% | [11]; [16] -11% | [11]; at 11.0 µM 14% | [12]; at 1.2 µM -4% | [12]; at 3.7 µM 0% | [12]; at 11.0 µM 2% | [13]; at 1.2 µM 18% | [13]; at 3.7 µM 10% | [13]; at 11.0 µM 34% | [14]; [16] -1% | [15]; at 1.2 µM 16% | [15]; at 3.7 µM 29% | [15]; at 11.0 µM 30%

COc1ccc2cc(C(C)C(=O)N3CCOC3=O)ccc2c1 (stereo unspecified)
inactive: [1]; at 1.2 µM -9% | [1]; at 3.7 µM -16% | [1]; at 11.0 µM -7% | [1]; at 33.0 µM -8% | [1]; at 100.0 µM 12% | [2]; at 1.2 µM -34% | [2]; at 3.7 µM -34% | [2]; at 11.0 µM -29% | [2]; at 33.0 µM -31% | [2]; at 100.0 µM -22% | [3]; at 1.2 µM 5% | [3]; at 3.7 µM 5% | [3]; at 11.0 µM 7% | [3]; at 33.0 µM 9% | [3]; at 100.0 µM 22% | [4]; at 1.2 µM 5% | [4]; at 3.7 µM 6% | [4]; at 11.0 µM 7% | [4]; at 33.0 µM 21% | [4]; at 100.0 µM 45% | [5]; at 1.2 µM 21% | [5]; at 3.7 µM 24% | [5]; [16] -14% | [5]; at 11.0 µM 15% | [5]; at 33.0 µM 23% | [5]; [17] 27% | [5]; at 50.0 µM 60.6% | [5]; at 100.0 µM 50% | [6]; at 1.2 µM -21% | [6]; at 3.7 µM -28% | [6]; [16] -11% | [6]; at 11.0 µM -27% | [6]; at 33.0 µM -19% | [6]; [17] 9% | [6]; at 50.0 µM 23.9% | [6]; at 100.0 µM 11% | [7]; at 1.2 µM -18% | [7]; at 3.7 µM -20% | [7]; at 11.0 µM -22% | [7]; at 33.0 µM -17% | [7]; at 100.0 µM 50% | [8]; [16] 7% | [8]; [17] 37% | [8]; at 50.0 µM 57.1% | [9]; at 1.2 µM 11% | [9]; at 3.7 µM 5% | [9]; at 11.0 µM -3% | [9]; at 33.0 µM -6% | [9]; at 100.0 µM 11% | [10]; [16] 16% | [10]; [17] 17% | [10]; at 50.0 µM 24.7% | [11]; at 1.2 µM 29% | [11]; at 3.7 µM 25% | [11]; [16] -15% | [11]; at 11.0 µM 24% | [11]; at 33.0 µM 21% | [11]; at 50.0 µM 29.2% | [11]; at 100.0 µM 40% | [12]; at 1.2 µM -41% | [12]; at 3.7 µM -41% | [12]; at 11.0 µM -34% | [12]; at 33.0 µM -28% | [12]; at 100.0 µM -7% | [13]; at 1.2 µM 21% | [13]; at 3.7 µM 10% | [13]; at 11.0 µM 11% | [13]; at 33.0 µM 21% | [13]; at 100.0 µM 64% | [14]; [16] -28% | [14]; at 50.0 µM 44.1% | [15]; at 1.2 µM 13% | [15]; at 3.7 µM 10% | [15]; at 11.0 µM 9% | [15]; at 33.0 µM 4% | [15]; at 100.0 µM 21%
active: [11]; [17] 75% | [14]; [17] 78%
